# The sample as a whole holds a higher share of hits than the screen did.
# ROS inducer = cancer cell ROS induction; U2OS ROS induction, H2DCF-DA fluorescence; ROS induction (% of piperlongumine), % at 10 µM; hit rate 2% among 46,000; AID 624156; in the data active = ROS induction above about 79%, passing the limit was not always enough;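 note: 0% = DMSO vehicle median and 100% = reference compound median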
# Starred values were filed as active, the others as inactive.
SMILES,ROS inducer
CCn1nc(C)cc1C(=O)NN,-3.5
CCCCC(C(=O)N1CCCCC1)N1C(=O)c2ccccc2C1=O (stereo unspecified),-9.2
COC(=O)CNC(c1ccccc1)c1cc(Br)ccc1N=Cc1ccccc1O (stereo unspecified),1.8
Cc1ccc2c(Sc3ccc(Cl)cc3)c(C(=O)NCCN3CCOCC3)[nH]c2c1,14.3
O=C(NCc1cccnc1)c1cnn2c(C(F)F)cc(C3CC3)nc12,18.4
C=C1C(=O)O[C@H]2CC(C)C3CC[C@@]4(C)O[C@@]34CC12 (stereo partly specified),13.8
COc1ccc(CCNC(=O)c2ccc3c(=O)n(CC4CCCO4)c(=S)[nH]c3c2)cc1OC (stereo unspecified),3.4
CC(C)c1cc(NC(C)c2ccccc2)n2c(nc3ccccc32)c1C#N (stereo unspecified),257.2*
C[C@H]1CN([C@@H](C)CO)C(=O)c2cccc(NC(=O)c3ccc(-c4nccs4)cc3)c2O[C@H]1CN(C)Cc1ccc(C(F)(F)F)cc1,109.2*
COc1ccccc1NC(=O)CSc1ncccn1,-1.3
COc1ccc(OCC(=O)Nc2cccc(-c3cnc4ccccc4n3)c2)cc1,10.7
CC(Oc1ccccc1)C(=O)NC1CCSC1=O (stereo unspecified),-9.1
C[C@@H]1CN([C@H](C)CO)C(=O)Cc2cc(NS(=O)(=O)c3cn(C)cn3)ccc2O[C@@H]1CN(C)Cc1ccc(Oc2ccccc2)cc1,80.5*
C[C@@H]1CN([C@H](C)CO)C(=O)Cc2cc(NS(=O)(=O)c3cn(C)cn3)ccc2O[C@H]1CN(C)Cc1ccccc1,1.2
C[C@@H]1CN([C@@H](C)CO)C(=O)Cc2cc(NC(=O)Nc3ccccc3)ccc2O[C@@H]1CN(C)CC1CC1,3.1
CC(C)c1cc(NC2CCCCC2)n2c(nc3ccccc32)c1C#N,163.6*
O=S(=O)(c1ccc(C(F)(F)F)cc1)n1nccc1-c1cc(-c2ccccc2)no1,-4.4
CC(=O)Oc1ccc(C(=O)Nc2ccc(F)cc2F)cc1,-9.8
CCOC(=O)c1cnc(-c2cccs2)nc1Nc1ccc(Cl)cc1,-4.9
CCOC(=O)N1CCC(n2c(SCC(=O)c3ccccc3)nc3ccccc3c2=O)CC1,-5.4
C[C@@H]1CCCCO[C@H](CN(C)C(=O)Nc2ccccc2)[C@@H](C)CN([C@H](C)CO)C(=O)c2cc(NC(=O)Cc3ccccc3)ccc2O1,10.1
CCCc1cc(N2CCN(c3ccccc3)CC2)n2c(nc3ccccc32)c1C#N,48.1
Cc1c(C(=O)N2CCN(c3ccccc3F)CC2)sc2nc3n(c(=O)c12)CCCC3,27.4
C=C1C(=O)O[C@@H]2C3O[C@]3(C)CC/C=C(/C)CC[C@@H]12 (stereo partly specified),91.7*
COCCOC(=O)N1C(=O)[C@@]2(c3ccccc31)[C@H](c1ccc(O)cc1)N1[C@H](c3ccccc3)[C@H](c3ccccc3)OC(=O)[C@H]1[C@@H]2C(N)=O,0.9
SMILES,ROS inducer
CCC(=O)Nc1sc(Cc2ccccc2)c(C)c1C(=O)OC,3.2
C[C@@H]1CN([C@H](C)CO)C(=O)Cc2cc(NS(=O)(=O)c3cn(C)cn3)ccc2O[C@@H]1CN(C)Cc1ccc(-c2ccccc2)cc1,6.5
C[C@H]1CN([C@@H](C)CO)C(=O)c2cc(NC(=O)NC3CCCCC3)ccc2O[C@@H]1CN(C)Cc1ccc(-c2ccccc2)cc1,136.7*
O=C(NCc1ccc(-c2cccs2)s1)c1c(Cl)cccc1Cl,-1.0
CC(C)NC(=O)N(C)C[C@@H]1Oc2ncc(/C=C/c3ccccc3)cc2C(=O)N([C@H](C)CO)C[C@@H]1C,15.3
C[C@@H]1CN([C@H](C)CO)C(=O)Cc2cc(NC(=O)Nc3ccc4c(c3)OCO4)ccc2O[C@H]1CN(C)CC1CC1,127.8*
C[C@@H]1CN([C@H](C)CO)C(=O)c2cccc(NC(=O)c3ccc(-c4nccs4)cc3)c2O[C@@H]1CN(C)S(=O)(=O)c1cccs1,1.5
Cc1cc(-c2nc(-c3ccnn3S(=O)(=O)c3cccc(C(F)(F)F)c3)cs2)no1,28.7
COc1cc(Br)cc(/C=N/N(CCO)C2=NS(=O)(=O)c3ccccc32)c1OC,115.1*
C[C@@H]1CN([C@H](C)CO)C(=O)Cc2cc(NS(=O)(=O)c3ccccc3)ccc2O[C@H]1CN(C)C(=O)Nc1cccc2ccccc12,97.6*
O=C(Nc1ccc(-c2cn3c(n2)SCC3)cc1)c1ccc2nonc2c1,0.8
COC(=O)c1ccc(-c2ccco2)n1CC(=O)NC(C)C,-5.0
Cc1c(C#N)c2nc3ccccc3n2c(=O)/c1=C/Nn1cnnc1,-2.4
C[C@@H]1CCCCO[C@@H](CN(C)S(C)(=O)=O)[C@@H](C)CN([C@H](C)CO)C(=O)c2cc(NC(=O)Nc3ccccc3)ccc2O1,5.2
CN1C2=C(C(=O)CC(C)(C)C2)C(c2ccccc2OCC(=O)Nc2ccc(F)cc2)C2=C1CC(C)(C)CC2=O,134.2*
O=c1c2sccc2nc(SCc2ccccc2)n1CCc1ccccc1,28.1
O=C(Nc1ccccc1)Oc1ccccc1N1CCCCC1,-4.2
COCCOC(=O)N1C(=O)[C@@]2(c3ccccc31)[C@H](C(=O)Nc1nc3ccccc3s1)[C@H]1C(=O)O[C@H](c3ccccc3)[C@H](c3ccccc3)N1[C@@H]2c1ccccc1OCCO,11.0
O=C(NCc1cccc2ccccc12)C12CC3CC(CC(C3)C1)C2,-10.1
O=C(NC(c1ccccc1)c1ccccc1)c1ccccc1Cl,-15.6
C[C@@H]1CN([C@H](C)CO)C(=O)Cc2cc(NS(=O)(=O)c3cn(C)cn3)ccc2O[C@@H]1CN(C)C(=O)Nc1cccc2ccccc12,1.8
C[C@H](CO)N1C[C@H](C)[C@H](CN(C)C(=O)Nc2cccc3ccccc23)Oc2ncc(-c3ccccc3)cc2C1=O,30.2
O=C(NCCN1CCCC1)c1cc(Sc2cccc(Cl)c2)nc2ccccc12,0.8
C[C@H]1CN([C@@H](C)CO)C(=O)Cc2cc(NS(=O)(=O)c3cn(C)cn3)ccc2O[C@@H]1CN(C)Cc1ccncc1,79.4*
O=C(Oc1cccc2cccnc12)N1c2ccccc2Sc2ccccc21,9.8
SMILES,ROS inducer
CCc1ccccc1N(CC)C(=O)Cn1ncc2c1-c1ccccc1OC2,-1.2
C=C1C(=O)O[C@@H]2[C@H]3C(CO[C@@H]4O[C@H](CO)[C@@H](O)[C@H](O)[C@H]4O)=CC(=O)C3=C(C)CC[C@@H]12,-8.8
COc1cccc(C(=O)c2sc3nsc(SCc4ccccc4)c3c2N)c1,335.4*
CN1C(=O)C(C)(C)c2cc(S(=O)(=O)N3CCCC3)ccc21,22.3
C=C1C(=O)O[C@H]2C1CCC(C)=C1C(=O)C=C(C)[C@@]12O (stereo partly specified),69.3
C[C@H](CO)N1C[C@H](C)[C@@H](CN(C)Cc2ccc(Oc3ccccc3)cc2)Oc2c(NC(=O)c3ccc(-c4nccs4)cc3)cccc2C1=O,119.6*
CCCCC(C(N)=O)C1=NC(C)(C)Cc2ccccc21 (stereo unspecified),-7.0
CN1C(=O)NC(c2ccccc2)C2=C1CC(C)(C)CC2=O (stereo unspecified),4.0
C[C@@H]1CN([C@@H](C)CO)C(=O)c2cc(NC(=O)C3CCCCC3)ccc2O[C@@H]1CN(C)Cc1ccc(Oc2ccccc2)cc1,10.4
COc1cccc(CNC(=O)c2ccc3nc(SCc4ccc(F)cc4)n(C)c3c2)c1,16.1
COCCOC(=O)N1C(=O)[C@@]2(c3ccccc31)[C@H](C(=O)N1CCN(c3ncccn3)CC1)[C@H]1C(=O)O[C@H](c3ccccc3)[C@H](c3ccccc3)N1[C@@H]2c1ccccc1OCCO,122.5*
CCOC(=O)c1c(C)oc2ccc(OCC)cc12,11.4
C[C@@H]1CN([C@@H](C)CO)C(=O)Cc2cc(NS(=O)(=O)c3cn(C)cn3)ccc2O[C@@H]1CN(C)Cc1ccncc1,-0.2

# Bioassay records as filed in PubChem BioAssay.
